Bioassay records from PubChem.
Shown are actives, neighbours in structure and some others; about 10% of the full set was active somewhere.
HP1b chromo inh = inhibitors of HP1-beta chromodomain binding to methylated histone tails; P83916; Potency, µM (highest dose often 114 µM), for the others: at the highest dose activity change, negative = inhibition, usual class: inhibitors; AID 540317; AlphaScreen HP1-beta / biotin-H3K9me3 peptide binding; 0.56% of 390,000 active; also: potency is read from the fitted curve at half-maximal effect; nearly all actives have a fitted effect of over 70% in size
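Compound inhibition of the preformed complex between 50 nM HP1-beta and 50 nM biotinylated H3K9me3 peptide was read by AlphaScreen. Buffer was PBS pH 7.4 with 0.01% Tween-20. Incubations ran 30 min at room temperature, with 10 ug/mL donor/acceptor beads.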
G9a block = blocks human histone lysine methyltransferase G9a; 8.8% of 350,000 active; Potency, µM (series often up to 102 µM), for the others: top-dose activity, negative = inhibition, hits mostly inhibitors; Q96KQ7; G9a H3K9 monomethylation, AlphaScreen, 2 h; also: potency is read from the fitted curve at half-maximal effect; % is scaled to controls: 0 for no effect and ±100 for the full control effect; nearly all actives have a fitted effect of over 75% in size
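Step 1: enzyme (final 20 nM) with compound, 15 min RT. Step 2: substrate peptide 500 nM and SAM 20 uM, 2 h RT. Step 3: anti-H3K9me1 antibody and AlphaScreen beads, 10 min, then plate read.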
Six1-Eya2 blk = Six1/Eya2 interaction inhibition; Q15475+O00167; AlphaScreen GST-Six1/His-Eya2 binding, biochemical; hits give low values; activity change, % (no concentration beside the values); 0.56% of 360,000 active; AID 651725; in the data active = activity change below about -65%; inconclusive = mostly about -30% to -63%; also: % is scaled to controls: 0 for no effect and ±100 for the full control effect
Target sequence (O00167 whole entry, looked up): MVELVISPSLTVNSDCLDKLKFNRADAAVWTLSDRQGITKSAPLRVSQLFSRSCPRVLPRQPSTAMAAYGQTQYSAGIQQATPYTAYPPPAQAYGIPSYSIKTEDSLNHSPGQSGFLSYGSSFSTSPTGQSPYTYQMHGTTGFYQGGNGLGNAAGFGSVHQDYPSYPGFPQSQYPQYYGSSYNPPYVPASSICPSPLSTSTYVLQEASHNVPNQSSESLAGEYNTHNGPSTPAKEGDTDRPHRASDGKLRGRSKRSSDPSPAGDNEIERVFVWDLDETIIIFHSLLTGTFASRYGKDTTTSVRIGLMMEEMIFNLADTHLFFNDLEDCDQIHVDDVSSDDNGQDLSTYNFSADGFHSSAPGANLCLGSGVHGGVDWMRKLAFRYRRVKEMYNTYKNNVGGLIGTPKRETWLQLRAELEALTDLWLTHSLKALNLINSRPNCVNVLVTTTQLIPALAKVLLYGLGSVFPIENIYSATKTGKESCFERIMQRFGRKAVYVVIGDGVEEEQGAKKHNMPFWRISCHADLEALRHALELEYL
Target sequence (Q15475 whole entry, looked up): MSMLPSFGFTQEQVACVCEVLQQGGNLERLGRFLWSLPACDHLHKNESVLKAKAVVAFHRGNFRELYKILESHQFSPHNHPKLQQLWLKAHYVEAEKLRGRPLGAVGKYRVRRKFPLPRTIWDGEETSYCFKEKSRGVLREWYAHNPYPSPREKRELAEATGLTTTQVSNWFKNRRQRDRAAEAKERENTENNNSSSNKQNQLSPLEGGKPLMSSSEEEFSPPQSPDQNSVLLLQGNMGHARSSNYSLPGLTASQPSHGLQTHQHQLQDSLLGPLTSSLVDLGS
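Six1/Eya2 binding was read as AlphaScreen signal after compounds were pinned into GST-Six1 plus His-tagged Eya2 (5X stock 250/500 nM) in pH 8.0 Tris/NaCl/TCEP buffer, beads added, then incubated 1 h, 37 C, dark.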
CtBP-E1A blk = CtBP/E1A binding inhibition | activity change, % (test concentration not listed) | AID 651724 | 0.49% of 340,000 active | AlphaScreen GST-E1A/His-CtBP binding, 1536-well; hits give low values; in the data active = activity change below about -65%; inconclusive = mostly about -30% to -63%; also: % is scaled to controls: 0 for no effect and ±100 for the full control effect
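Homogeneous bead-based format: GST-tagged E1A captured on glutathione donor beads, His-tagged CtBP on nickel acceptor beads; compounds precede bead addition by 2 h at 37 °C.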
BAZ2B inh = blocks human BAZ2B | Potency, µM (top dose mostly 114 µM), for inactives: at the top dose activity change, negative = inhibition, hits mostly inhibitors | AlphaScreen BAZ2B-H3K14Ac peptide displacement | 4.4% of 360,000 active | Q9UIF8; also: potency is read from the fitted curve at half-maximal effect; % is scaled to controls: 0 for no effect and ±100 for the full control effect; nearly all actives have a fitted effect of over 60% in size
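Inhibition is scored as reduced AlphaScreen emission. The BAZ2B/b-H3(5-23)K14Ac complex (50 nM each) in PBS pH 7.4, 0.01% Tween-20 meets compound (up to 110 uM) for 30 min at RT before bead addition.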
JMJD2A Tudor = inhibitors of human JMJD2A Tudor domain | 4.4% of 390,000 active | Potency, µM (titrated, usually from 114 µM), without a hit: top-dose activity change, negative = inhibition, usual class: inhibitors | AlphaScreen JMJD2A-Tudor / H3K4me3 peptide binding; also: potency is read from the fitted curve at half-maximal effect; % is scaled to controls: 0 for no effect and ±100 for the full control effect; nearly all actives have a fitted effect of over 50% in size
* marks the source's active call; other numbers are inactive results; ? = inconclusive; . = not tested or not shown; ! = not confirmed by another sample; [ ] = remark or other dose. Unless noted, calls follow the shape of the dose curve; as a rule, active = well fitted inhibition curve with a large enough effect; inconclusive = small, poorly fitted or top-dose-only effect; inactive = no such curve, though single readings can be large or run the other way.

SMILES | HP1b chromo inh | G9a block | Six1-Eya2 blk | CtBP-E1A blk | BAZ2B inh | JMJD2A Tudor
CCCC(C)NCC(=O)Nc1ccccc1-c1ccccc1 (configuration not stated) | ? | ? | 8 | 9 | ? | 1.1µM*
Cc1cccc(-n2cnc(C(=O)NNC(=S)Nc3ccc(Cl)cc3)c2)n1 | 19% | 8.9µM* | -90* | -88* | 11µM* | 35µM*
O=C(Nc1nnc(-c2ccco2)o1)c1ccc([N+](=O)[O-])s1 | 8% | 45µM* | -18 | -22 | ? | ?
COc1ccc2c(c1)sc1ncc(C(=O)NCc3ccccc3F)c(=O)n12 | 5% | -2%[59 µM] | . | . | 0% | -11%
CN(Cc1ccccc1)c1oc(COc2ccccc2F)nc1C#N | -23% | 28µM* | ? | -27 | 28µM* | ?
CC(C)(C)c1ccc(C(=O)NNC(=O)c2ccc(Cl)cc2)cc1 | 40% | -5%[59 µM] | -1 | 5 | 1% | 1%
Cc1nnc(SCC(=O)Nc2ccc(Br)cn2)[nH]c1=O | 56% | 50µM* | 8 | 27 | 5% | -19%
NC(N)=NCCC[C@H](NC(=O)CNC(=O)c1ccccc1)C(=O)Nc1cc(C(F)(F)F)ccc1Cl | . | . | . | . | . | -30%
CCc1ccc2c(c1)NC(c1ccc(C)cc1)=NC(c1cccs1)=N2 | ? | 13µM* | . | . | 25µM* | 45µM*
O=C(CSc1ncccn1)N1CCN(C(c2ccccc2)c2ccccc2)CC1 | -1% | 5.6µM* | -2 | -1 | -7% | -19%
Oc1c(C(Nc2ccccn2)c2ccccn2)ccc2cccnc12 (configuration not stated) | 29% | 32µM* | -95* | -95* | -113% | -22%[11.4 µM]
CC1=C(/C=C/C(C)=C\C=C\C(C)=C\C(=O)O)C(C)(C)CCC1 | . | 22µM*! | . | . | . | .
COc1ccc(-c2nc3c(=O)n(C)c(=O)nc-3n(C)n2)cc1 | -5%[57 µM] | . | . | . | . | -2%[57.1 µM]
Cc1cccc2cc3cccc(C)c3nc12 | 158% | 15%[0.501 µM] | 3 | . | 79% | 128%
CN(C)c1ccc(CN(Cc2ccco2)C(=O)c2ccco2)cc1 | ? | 45µM* | ? | ? | ? | 32µM*
C=CCc1cc(Cl)ccc1OCCOCCNCCOC | ? | ? | -1 | 6 | 71µM* | 10µM*
CN1CCN(CCCNC(=O)Cn2c(-c3cccs3)cc3ccccc32)CC1 | 14% | -12%[59 µM] | . | . | -12% | -25%
CCOC(=O)C1CCN(S(=O)(=O)c2ccc(N3CCCCS3(=O)=O)cc2)CC1 | 28% | 9%[12.7 µM] | . | . | -9% | 3%
O=C(CCC(=O)c1cccs1)Nc1ncccc1O | 17% | ? | -29 | -4 | 56µM* | ?
CCOC(=O)C1CCCN(c2c(C(=O)c3ccc(OCC)cc3)cnc3ccccc23)C1 (configuration not stated) | 6% | ? | . | . | -39% | ?
CC(=O)N1c2ccc(S(=O)(=O)NCCc3cccc(C)c3)cc2CC1C (configuration not stated) | 26% | 10%[59 µM] | . | . | 1% | -9%
O=C(Cc1ccc(-c2ccccc2)cc1)NCCS(=O)(=O)N1CCN(c2ccccc2)CC1 | 10%[57 µM] | 3%[59 µM] | . | . | -2% | -4%
CCOc1ccccc1CNC(=O)c1cnc2sc(N3CCOCC3)nn2c1=O | -15% | 13%[59 µM] | . | . | -7% | -25%
COC(=O)C1=C(C)NC(=O)/C1=C\c1ccc2c(c1)OCO2 | 20% | . | -2 | -1 | -29% | -6%
Cc1cc([N+](=O)[O-])nn1CC(=O)Nc1cccc2nonc12 | -5% | 56µM* | -7 | 4 | ? | -35%
O=S(=O)(c1ccc(N2CCOCC2)cc1)N1CCOCC1 | 22% | 11%[59 µM] | 2 | 3 | 6% | -14%
CC(C)(C)c1ccc(Nc2nc(C#N)nc(NC3CCCC3)n2)cc1 | . | . | . | . | . | -18%
CCOC(=O)C1=C(C)NC(C)=C(C(=O)OCC)C1c1ccco1 | 15% | . | -10 | . | -11% | -14%
C/C(=N\Nc1ccc(Cl)c(C(=O)O)c1)c1cccs1 | 28% | . | -17 | -7 | -15% | -12%
COc1cc(C(=O)Nc2c(C(=O)O)[nH]c3ccc(C)cc23)cc(OC)c1OC | -4% | ? | -19 | -25 | -21% | -20%
